# Test results as given in the supplement of paper PMC10037445.
# Over roughly 2,900 compounds, “NF-kB SEAP reporter activity, fold change vs agonist alone” has its median near 0.99; the highest 2% begin near 2.6. The sample as a whole holds a higher share of the highest values than the screen did.
# What was measured:
# RAW-Dual [1] = assay: NF-kB SEAP reporter activity, fold change vs agonist alone; higher = enhanced NF-kB activity; details: library stock concentration (final ~1000-fold dilution): 10 mM
# Outline: (§1)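 Supernatant from RAW-Dual macrophages was read after 20 hours for IRF by QuantiLuc luminescence and for NF-κB by QuantiBlue absorbance at 620 nm. The cells (50,000 cells/well in DMEM, 384-well plates, 37 °C, 5% CO2) had received 50 nL of library stock by pin tool and, 1 h later, a PRR agonist. Reporter activity is expressed relative to agonist-alone wells as fold change, and wells were flagged cytotoxic if IncuCyte confluency was under 70% of agonist controls in both mask sets.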
# RAW-Dual [2] = assay: NF-kB SEAP reporter activity, fold change vs agonist alone; cytotoxicity flag (confluency mask): cytotoxic (confluency <70% of control); higher = enhanced NF-kB activity
# Outline: as §1
# RAW-Dual [3] = assay: NF-kB SEAP reporter activity, fold change vs agonist alone; cytotoxicity flag (confluency mask): not cytotoxic; higher = enhanced NF-kB activity
# Outline: as §1
# [4] = cytotoxicity flag (confluency mask): cytotoxic (confluency <70% of control), agonist: Imiquimod (TLR7) […]
# [5] = cytotoxicity flag (confluency mask): cytotoxic (confluency <70% of control), agonist: MPLA (TLR4) […]
# [6] = cytotoxicity flag (confluency mask): not cytotoxic, agonist: Imiquimod (TLR7) […]
# [7] = cytotoxicity flag (confluency mask): not cytotoxic, agonist: MPLA (TLR4) […]
# [8] = agonist: ODN 1826 (TLR9) 0.5 ug/mL
# [9] = agonist: Pam2CSK4 (TLR2/6) 0.1 ug/mL
# [10] = agonist: Pam3CSK4 (TLR2/1) 0.1 ug/mL
smiles,measurement,setting,value
CCC1(O)C(=O)OCc2c1cc1n(c2=O)Cc2cc3cc(O)ccc3nc2-1 (stereo not given),NF-kB SEAP reporter activity,RAW-Dual [1]; [4],2.34
same,NF-kB SEAP reporter activity,RAW-Dual [1]; [5],2
same,NF-kB SEAP reporter activity,RAW-Dual [1]; [6],0.896
same,NF-kB SEAP reporter activity,RAW-Dual [1]; [7],0.856
CCC1(O)C(=O)OCc2c1cc1n(c2=O)Cc2cc3c(CN(C)C)c(O)ccc3nc2-1.Cl (stereo not given) (library stock concentration (final ~1000-fold dilution): 10 mM),NF-kB SEAP reporter activity,RAW-Dual [2]; agonist: LPS (TLR4) 0.1 ug/mL,2.73
same,NF-kB SEAP reporter activity,RAW-Dual [2]; [8],2.71
same,NF-kB SEAP reporter activity,RAW-Dual [2]; [9],0.868
same,NF-kB SEAP reporter activity,RAW-Dual [2]; [10],1.35
CCC1(O)C(=O)OCc2c1cc1n(c2=O)Cc2cc3c(CN(C)C)c(O)ccc3nc2-1.Cl (stereo not given),NF-kB SEAP reporter activity,RAW-Dual [1]; [4],2.3
same,NF-kB SEAP reporter activity,RAW-Dual [1]; [5],2.16
CCC1(O)C(=O)OCc2c1cc1n(c2=O)Cc2cc3c(CN(C)C)c(O)ccc3nc2-1 (stereo not given) (library stock concentration (final ~1000-fold dilution): 10 mM),NF-kB SEAP reporter activity,RAW-Dual [3]; agonist: LPS (TLR4) 0.1 ug/mL,2.01
same,NF-kB SEAP reporter activity,RAW-Dual [3]; [8],1.59
same,NF-kB SEAP reporter activity,RAW-Dual [3]; [9],0.849
same,NF-kB SEAP reporter activity,RAW-Dual [3]; [10],1.27
CCC1(O)C(=O)OCc2c1cc1n(c2=O)Cc2cc3cc(O)ccc3nc2-1 (stereo not given) (library stock concentration (final ~1000-fold dilution): 10 mM),NF-kB SEAP reporter activity,RAW-Dual [3]; agonist: LPS (TLR4) 0.1 ug/mL,1.08
same,NF-kB SEAP reporter activity,RAW-Dual [3]; [8],0.937
same,NF-kB SEAP reporter activity,RAW-Dual [3]; [9],1.07
same,NF-kB SEAP reporter activity,RAW-Dual [3]; [10],1.14
same,NF-kB SEAP reporter activity,RAW-Dual [2]; agonist: LPS (TLR4) 0.1 ug/mL,1.9
same,NF-kB SEAP reporter activity,RAW-Dual [2]; [8],2.17
same,NF-kB SEAP reporter activity,RAW-Dual [2]; [9],1.03
same,NF-kB SEAP reporter activity,RAW-Dual [2]; [10],1.5
Cc1nnc(C(C)C)n1C1CC2CCC(C1)N2CCC(NC(=O)C1CCC(F)(F)CC1)c1ccccc1 (stereo not given) (library stock concentration (final ~1000-fold dilution): 10 mM),NF-kB SEAP reporter activity,RAW-Dual [3]; agonist: LPS (TLR4) 0.1 ug/mL,0.973
same,NF-kB SEAP reporter activity,RAW-Dual [3]; [8],1.04
same,NF-kB SEAP reporter activity,RAW-Dual [3]; [9],1.06
same,NF-kB SEAP reporter activity,RAW-Dual [3]; [10],1.11
Cc1nnc(C(C)C)n1C1CC2CCC(C1)N2CCC(NC(=O)C1CCC(F)(F)CC1)c1ccccc1 (stereo not given),NF-kB SEAP reporter activity,RAW-Dual [1]; [6],0.968
same,NF-kB SEAP reporter activity,RAW-Dual [1]; [7],1
O=C(/C=C/c1ccccc1)NC(NC(=S)Nc1ccc(Cl)cc1)C(Cl)(Cl)Cl (stereo not given) (library stock concentration (final ~1000-fold dilution): 10 mM),NF-kB SEAP reporter activity,RAW-Dual [2]; agonist: LPS (TLR4) 0.1 ug/mL,2.64
same,NF-kB SEAP reporter activity,RAW-Dual [2]; [8],1.22
same,NF-kB SEAP reporter activity,RAW-Dual [2]; [9],0.494
same,NF-kB SEAP reporter activity,RAW-Dual [2]; [10],0.809
O=C(/C=C/c1ccccc1)NC(NC(=S)Nc1ccc(Cl)cc1)C(Cl)(Cl)Cl (stereo not given),NF-kB SEAP reporter activity,RAW-Dual [1]; [4],1.03
same,NF-kB SEAP reporter activity,RAW-Dual [1]; [5],2.18
O=C(NC(NC(=S)Nc1ccc(F)c([N+](=O)[O-])c1)C(Cl)(Cl)Cl)C(c1ccccc1)c1ccccc1 (stereo not given) (library stock concentration (final ~1000-fold dilution): 10 mM),NF-kB SEAP reporter activity,RAW-Dual [2]; agonist: LPS (TLR4) 0.1 ug/mL,0.182
same,NF-kB SEAP reporter activity,RAW-Dual [2]; [8],0.493
same,NF-kB SEAP reporter activity,RAW-Dual [2]; [9],0.146
same,NF-kB SEAP reporter activity,RAW-Dual [2]; [10],0.135
O=C(/C=C/c1ccccc1)NC(NC(=S)Nc1cccc2cccnc12)C(Cl)(Cl)Cl (stereo not given) (library stock concentration (final ~1000-fold dilution): 10 mM),NF-kB SEAP reporter activity,RAW-Dual [3]; agonist: LPS (TLR4) 0.1 ug/mL,0.779
same,NF-kB SEAP reporter activity,RAW-Dual [3]; [8],0.429
same,NF-kB SEAP reporter activity,RAW-Dual [3]; [9],0.288
same,NF-kB SEAP reporter activity,RAW-Dual [3]; [10],0.388
O=C(NC(NC(=S)Nc1ccc(F)c([N+](=O)[O-])c1)C(Cl)(Cl)Cl)C(c1ccccc1)c1ccccc1 (stereo not given),NF-kB SEAP reporter activity,RAW-Dual [1]; [4],0.707
same,NF-kB SEAP reporter activity,RAW-Dual [1]; [5],0.521
O=C(/C=C/c1ccccc1)NC(NC(=S)Nc1cccc2cccnc12)C(Cl)(Cl)Cl (stereo not given),NF-kB SEAP reporter activity,RAW-Dual [1]; [6],0.628
same,NF-kB SEAP reporter activity,RAW-Dual [1]; [7],0.833
Cc1cc2c(C(=O)NCC(C)c3ccccc3)c(O)c(O)cc2c(O)c1-c1c(C)cc2c(C(=O)NCC(C)c3ccccc3)c(O)c(O)cc2c1O (stereo not given),NF-kB SEAP reporter activity,RAW-Dual [1]; [6],1.84
same,NF-kB SEAP reporter activity,RAW-Dual [1]; [7],2.27
Cc1cc2c(C(=O)NCC(C)c3ccccc3)c(O)c(O)cc2c(O)c1-c1c(C)cc2c(C(=O)NCC(C)c3ccccc3)c(O)c(O)cc2c1O (stereo not given) (library stock concentration (final ~1000-fold dilution): 10 mM),NF-kB SEAP reporter activity,RAW-Dual [3]; agonist: LPS (TLR4) 0.1 ug/mL,4.28
same,NF-kB SEAP reporter activity,RAW-Dual [3]; [8],2.93
same,NF-kB SEAP reporter activity,RAW-Dual [3]; [9],0.803
same,NF-kB SEAP reporter activity,RAW-Dual [3]; [10],1.62
N=C(N)Nc1nc(CSCCC(=N)NS(N)(=O)=O)cs1,NF-kB SEAP reporter activity,RAW-Dual [1]; [6],0.918
same,NF-kB SEAP reporter activity,RAW-Dual [1]; [7],1
N=C(N)Nc1nc(CSCCC(=N)NS(N)(=O)=O)cs1 (library stock concentration (final ~1000-fold dilution): 10 mM),NF-kB SEAP reporter activity,RAW-Dual [3]; agonist: LPS (TLR4) 0.1 ug/mL,1.03
same,NF-kB SEAP reporter activity,RAW-Dual [3]; [8],1.06
same,NF-kB SEAP reporter activity,RAW-Dual [3]; [9],1.25
same,NF-kB SEAP reporter activity,RAW-Dual [3]; [10],1.09
CN1CCCC1CCOC(C)(c1ccccc1)c1ccc(Cl)cc1.O=C(O)/C=C/C(=O)O (stereo not given),NF-kB SEAP reporter activity,RAW-Dual [1]; [6],1.7
same,NF-kB SEAP reporter activity,RAW-Dual [1]; [7],0.942
CN1CCCC1CCOC(C)(c1ccccc1)c1ccc(Cl)cc1.O=C(O)/C=C/C(=O)O (stereo not given) (library stock concentration (final ~1000-fold dilution): 10 mM),NF-kB SEAP reporter activity,RAW-Dual [3]; agonist: LPS (TLR4) 0.1 ug/mL,1.32
same,NF-kB SEAP reporter activity,RAW-Dual [3]; [8],0.754
same,NF-kB SEAP reporter activity,RAW-Dual [3]; [9],0.873
same,NF-kB SEAP reporter activity,RAW-Dual [3]; [10],0.64
O=C(O)CCCN1CCC(OC(c2ccc(Cl)cc2)c2ccccn2)CC1.O=S(=O)(O)c1ccccc1 (stereo not given) (library stock concentration (final ~1000-fold dilution): 10 mM),NF-kB SEAP reporter activity,RAW-Dual [3]; agonist: LPS (TLR4) 0.1 ug/mL,1.04
same,NF-kB SEAP reporter activity,RAW-Dual [3]; [8],1.06
same,NF-kB SEAP reporter activity,RAW-Dual [3]; [9],1.01
same,NF-kB SEAP reporter activity,RAW-Dual [3]; [10],1.17
O=C(O)CCCN1CCC(OC(c2ccc(Cl)cc2)c2ccccn2)CC1.O=S(=O)(O)c1ccccc1 (stereo not given),NF-kB SEAP reporter activity,RAW-Dual [1]; [6],1.08
same,NF-kB SEAP reporter activity,RAW-Dual [1]; [7],1.03
N#CC1CC2CC2N1C(=O)C(N)C12CC3CC(CC(O)(C3)C1)C2.O (stereo not given) (library stock concentration (final ~1000-fold dilution): 10 mM),NF-kB SEAP reporter activity,RAW-Dual [3]; agonist: LPS (TLR4) 0.1 ug/mL,1.27
same,NF-kB SEAP reporter activity,RAW-Dual [3]; [8],1.44
same,NF-kB SEAP reporter activity,RAW-Dual [3]; [9],1.71
same,NF-kB SEAP reporter activity,RAW-Dual [3]; [10],1.75
N#CC1CC2CC2N1C(=O)C(N)C12CC3CC(CC(O)(C3)C1)C2.O (stereo not given),NF-kB SEAP reporter activity,RAW-Dual [1]; [7],1.19
